Measurements: PubChem BioAssay AID935 (National Center for Advancing Translational Sciences (NCATS), 2007)
Results filed as inconclusive are left out. Calls of active or inactive are those of the source. The call rests on the fitted dose curve.

experiment: Confirmation Concentration-Response Assay for Identification of Small Molecule Agonists of Stat Signaling Pathway; settings: SIE-bla cells, IL-6 STAT beta-lactamase reporter, 5 h
Text: NIH Molecular Libraries Screening Centers Network [MLSCN] NIH Chemical Genomics Center [NCGC] MLSCN Grant: None NCGC Assay Overview: This assay is a retest of actives identified from the Stat signaling pathway assay (PubChem AID 446). The Stat assay is cell-based and measures Interleukin 6 (IL-6) mediated modulation of a beta-lactamase reporter gene controlled by a STAT inducible element (SIE-bla cells, Invitrogen). IL-6 is a cytokine that signals via the JAK/STAT pathway and is implicated in cancer and inflammation. SIE-bla cells are induced by IL-6 at 40 pM EC50 and inhibited by the pan JAK inhibitor, 2-(1,1-Dimethylethyl)-9-fluoro-3,6-dihydro-7H-benz[h]-imidaz[4,5-f]isoquinolin-7-one, at approximately 10 nM IC50. Plated cells were incubated overnight and on the following day, stimulated with 40 pM IL-6 for 5 hrs. The assay was stimulated with an EC50 of IL-6 to retest activators of STAT signaling.
NCGC Assay Protocol Summary: Cells were trypsinized, washed in assay medium (AM, OPTI MEM with 0.5% fetal bovine serum, 0.1 mM nonessential amino acids, 1 mM sodium pyruvate, 10mM HEPES pH 7.3, 100U/ml penicillin, and 100 ug/ml streptomycin) and suspended at […] in AM. Approximately 2500 cells in 5 uL/well was dispensed into 1536-well plates and the cells were incubated overnight at 37 C. 23 nL of compound were delivered by a pin tool and 1 uL of IL-6 (40 pM final concentration in AM) was added. After plates were incubated at 37 C for 5 hrs, 1uL of detector mix (LiveBLAzerTM, Invitrogen) was added, the plates incubated at room temperature for 2.5 hrs, and fluorescence intensity at 460 and 530 nm emissions was measured at 405 nm excitation by an Envision (Perkin Elmer).

Potency, active:
Cc1ccc(S(=O)(=O)N2CCN(c3nc(C(C)C)c4c(c3C#N)CC(C)(C)OC4)CC2)cc1 10 µM, CCN(CC)CCC[C@H](C)Nc1c2ccc(Cl)cc2nc2ccc(OC)cc12 12.6 µM, CN(C)c1ccc(-c2nn3c(-c4ccc(Cl)cc4)nnc3s2)cc1 3.16 µM, COc1cccc2c1C(=O)c1c(O)c3c(c(O)c1C2=O)C[C@@](O)(C(=O)CO)C[C@@H]3O[C@H]1C[C@H](N)[C@H](O)[C@H](C)O1 3.98 µM, CC1CCN(c2oc(-c3ccccc3Cl)nc2C#N)CC1 6.31 µM, CCOC(=O)c1cc2c(=O)n3cccc(C)c3nc2n(C)c1=N 3.98 µM, Cc1cc(=O)oc2c(CN3CCCCC3)c(O)c(Cl)cc12 10 µM, CCNC(=O)c1cc2c(=O)n3cccc(C)c3nc2n(CCc2ccccc2)c1=N 12.6 µM, Nc1ncnc2c1ncn2[C@@H]1O[C@H](COP(=O)(O)O)[C@@H](O)[C@@H]1O 25.1 µM, Cc1ccc(CNC(=O)c2cc3c(=O)n4ccccc4nc3n(CC3CCCO3)c2=N)cc1 (stereo unspecified) 10 µM, CCN(CC)CCN1C(=O)c2cccc3cc(N)cc(c23)C1=O 15.8 µM
